For 40 compounds, growth results are on record in PubChem BioAssay (NCI).

Structures are written as SMILES. This is part of a sample that, as a whole, favours compounds with a hit. Of some 83,000 tested, about 20% had one in any assay.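 Single-dose data. Exposure time 48 hours. Values below 10 considered active.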 A number with no mark means an inactive call. Active and inactive are the calls of the source.

The test system of this assay is A498 renal. Description: NCI-60 one-dose screen, 48 h (100 = growth as untreated, 0 = no growth, -100 = all killed). The conditions noted are these: 10 µM unless noted. As for the experimental part:
Growth inhibition of the A498 human tumor cell line is measured as a screen for anti-cancer activity. Cells are grown in 96 well plates and exposed to the test compound for 48 hours. Compounds are tested at a single concentration, which is 10^-5 M for most compounds. The reported endpoint is percent growth (GI% or GIPRCNT), where numbers from 0 - 100% represent growth inhibition, and numbers from -100% - 0 represent cell death. For example, a value of 40 represents 60% growth inhibition. A value of 0 means no net growth occurred over the course of the experiment. A value of -40 indicates 40% of cells at the beginning of the experiment died by the end of the experiment. A value of -100 means all cells are dead at the end of the experiment.
NCI-60 Human Tumor Cell Lines Screen was performed using the standard one-dose NCI protocol, which is described in more detail at https://dtp.cancer.gov/discovery_development/nci-60/default.htm.
Compounds with GIPRCNT values below 10 were considered active. Activity score was based on GIPRCNT using the following formula: […]
Score is 0 for GIPRCNT values of 100 or above, 50 for GIPRCNT values of 0, and 100 for GIPRCNT values of -100.
Take `COc1ccccc1CNCCCN1C(=O)c2ccc3c4c(ccc(c24)C1=O)C(=O)N(CCCOCCCCOCCCN)C3=O`: the growth is -16.1% (active).

Turning to `CCCCn1cnc2c(SCc3ccc([N+](=O)[O-])cc3)nc(N)nc21`, the growth was 86.3%.

As for `CC(C)[C@@]12C[C@@H](OC(=O)C3CO3)[C@@](C)(O1)[C@@H]1CC[C@@H](C)[C@H]1[C@@H]2OC(=O)/C=C/c1ccccc1` (stereo not given in full), the growth was -31.7% (active).

As for `CCCCCCCCCCCC1=NC(C)(C)CN1CCO`, the growth was 95.4%.

For the compound `C=CCOC(=O)C1=C(C)NC2=C(C(=O)CCC2)C1c1ccc(F)cc1` (stereo not given), the growth is 99.3%.

`COc1ccc(-c2cc(C(=O)Nc3ccc(C)cc3)nc3[nH]c(=O)sc23)cc1`: the growth is 9.83% (active).

For `Cc1ccc([C@H]2c3[nH]c4ccccc4c3C[C@H]3C(=O)N(CCCCCCC(=O)NO)CC(=O)N23)cc1`, the growth is 61.9%.

Consider `CS(=O)(=O)c1ccc(C(=O)N/N=C/c2ccc3c(c2)OCO3)cc1`, for which the growth was 94.6%.

Turning to `COc1ccc(C(=O)OC2C(OC3C(O)COC(O[C@H]4C[C@H]5[C@@H]6CC=C7C[C@@H](O)CC[C@]7(C)[C@H]6CC[C@]5(C)[C@H]4[C@H](C)C(=O)CCC(C)C)C3OC(=O)C(C)C)OCC(O)C2O)cc1` (stereo not given in full), the growth is -61.2% (active).

In the case of `C[N+](C)(C)CC(=O)N/N=C\c1ccco1`, the growth was 98.7%.

Consider `COc1cc(/C=C\c2cc(/C=C\c3ccc(O)c(OC)c3)n(C(=O)Nc3ccc(C(F)(F)F)cc3)n2)ccc1O`, for which the growth was 108%.

Consider `O=C(CC(=O)c1cccc(Cl)c1)c1cccc(Cl)c1`, for which the growth was 79.2%.

On to `CCOC(=O)N1C2CCC(C2)N1C(=O)OCC`, for which the growth was 115%.

As for `Oc1ccc(-c2nnc3c4[nH]ccc4ncn23)cc1`, the growth is 74.4%.

For `CCN1C(=O)N(CC)C2C1NC(=O)N2/N=C/C=C/c1ccccc1` (stereo not given), the growth was 25.2%.

With `CC(C)CC(=O)C(CCc1ccccn1)C(C)C` (stereo not given), the growth was 91.8%.

As for `O=C1CCCN1C(O)CCN(Cc1ccccc1)Cc1ccc(Cl)cc1` (stereo not given), the growth was 109%.

Consider `Cc1c(C(=O)CCl)c(=O)n(-c2ccccc2)n1C`, for which the growth is 77.4%.

`CNC(=O)c1c(NC(=O)c2ccc(C(C)C)cc2)sc2c1CCC(=O)C2`: the growth is -19.7% (active).

As for `O=C1Nc2ccc(Cl)cc2/C1=C\c1c(-c2ccc(F)cc2)nc2ccccn12`, the growth is -18% (active).

For the compound `Nc1c(C(=O)Nc2ccccc2)sc2nc3c(cc12)C(=O)CCC3`, the growth was 37.3%.

As to `CC[C@]1(O)C[C@H]2CN(CCc3c([nH]c4ccccc34)C(C(=O)OC)(c3cc4c(cc3OC)N(C)[C@H]3[C@@](O)(C(=O)OC)[C@H](OC(C)=O)[C@]5(CC)[C@@H]6C[C@@H]6CN6CC[C@]43[C@@H]65)C2)C1` (stereo not given in full), the growth was 16.6%.

For the compound `CC(C)(C)c1nn(-c2ccccc2)c2c1C(=O)CSC(c1ccccc1Cl)N2` (stereo not given), the growth was 56.9%.

Consider `COc1cnc2c(c1)C(=O)c1c-2n(CCCN2CCCC2)c(=O)c2cc(Cl)ccc12`, for which the growth was -9.2% (active).

Consider `Cc1cccc(N=NC(=S)NNc2cccc(C)c2)c1`, for which the growth was 87.3%.

For the compound `COc1cc(Nc2ncccc2/C=C/C(=O)c2cc(OC)c(OC)c(OC)c2)cc(OC)c1OC`, the growth is 84.9%.

Turning to `CCOc1cc(/C=N\NC(=O)C[N+](C)(C)C)ccc1O`, the growth was 115%.

Regarding `O=C(O)CSc1ccc(NCc2oc(CO)cc(=O)c2O)cc1`, the growth is 106%.

`COc1ccc(/C=C/c2nc3ccccc3c(=O)n2-c2ccc(C#Cc3ccc(C(C)(C)C)cc3)cc2C)c(OC)c1`: the growth was 110%.

For the compound `COc1ccc(-c2cc(-c3cc4ccccc4oc3=O)n(-c3ccccc3)n2)cc1`, the growth was 91.3%.

For the compound `c1ccc2oc(-c3cnc4nonc4n3)cc2c1`, the growth is 103%.

Take `c1ccc(-c2ccc(-c3ccccc3)[nH]2)cc1`: the growth is 63.7%.

Regarding `CC(C)(CCc1ccccn1)C(=O)CCCc1ccccn1`, the growth was 96.3%.

In the case of `O=C(/C=C/c1ccccc1)c1c[nH]c2ccccc2c1=O`, the growth is -6.19% (active).

Turning to `COc1cccc(NC(=O)OC(C)C)c1`, the growth is 92.7%.

Take `C/C(=N\NC(=O)CSc1nc2ccccc2c(=O)n1CCc1ccc(S(N)(=O)=O)cc1)c1ccc(Br)cc1`: the growth was 97.5%.

For the compound `Cc1csc(N/N=C/c2ccncc2)n1`, the growth is 85.2%.

As to `COc1ccc(Cl)cc1Nc1nc(C(F)(F)F)ccc1C(=O)NN`, the growth was 75.3%.

For `O=S1(=O)NCCN1CCNc1nccc(-c2c(-c3cccc(O)c3)nc3sccn23)n1`, the growth was 118%.

In the case of `Cc1nn(-c2cccc(Cl)c2)c(C)c1N=Nc1ccc(Br)cc1`, the growth is 83%.
